Active and inactive are the calls of the source. The call rests on the fitted dose curve; in most records, active means well fitted curve in the direction sought with a large enough effect; inactive means no such curve, though single readings can be large or run the other way.
What follows are compounds tested against Alpha-galactosidase A (Homo sapiens) (UniProt P06280) (assay: qHTS Assay for Inhibitors and Activators of N370S glucocerebrosidase as a Potential Chaperone Treatment of Gaucher Disease: Alpha-Galactosidase Counterscreen). Conditions: purified enzyme, 4-MU-alpha-Gal fluorescence, 20 min; series mostly up to 57.5 µM.
Sequence of Alpha-galactosidase A (Homo sapiens) (P06280 whole entry, looked up): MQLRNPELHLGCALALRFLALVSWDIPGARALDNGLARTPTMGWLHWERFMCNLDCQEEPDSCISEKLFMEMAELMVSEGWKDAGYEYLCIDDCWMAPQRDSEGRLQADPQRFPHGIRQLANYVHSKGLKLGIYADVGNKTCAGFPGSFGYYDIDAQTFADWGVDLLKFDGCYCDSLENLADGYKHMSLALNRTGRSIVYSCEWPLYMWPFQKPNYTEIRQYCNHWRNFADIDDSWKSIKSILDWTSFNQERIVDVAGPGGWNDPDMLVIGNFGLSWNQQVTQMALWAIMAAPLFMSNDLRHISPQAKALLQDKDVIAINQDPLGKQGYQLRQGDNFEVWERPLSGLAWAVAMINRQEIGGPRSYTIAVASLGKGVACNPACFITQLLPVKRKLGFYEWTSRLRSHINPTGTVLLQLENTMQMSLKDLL
Description: NIH Chemical Genomics Center [NCGC] NIH Molecular Libraries Probe Production Centers Network [MLPCN] MLPCN Grant: MH086442-01 Assay Submitter (PI): Wei Zheng Glucocerebrosidase (GC) catalyzes the hydrolysis of beta-glucocerebroside to glucose and ceramide in lysosomes. Mutations in the glucocerebrosidase gene result in Gaucher disease, an autosomal recessive lysosomal storage disorder. Many of the mutations encountered in patients with Gaucher disease are missense alterations that may cause misfolding, decreased stability and/or mistrafficking of this lysosomal protein. […] These inhibitors include iminosugar analogs and three non-iminosugar inhibitors identified from a previous HTS of 62,000 compounds with the wild type recombinant enzyme. However, the enhancement of enzyme activity by the chaperone action of an enzyme inhibitor must be balanced against the direct inhibition of the enzyme. An enzyme activator could also function as a chaperone by binding to the enzyme and helping to correct its misfolding and mistrafficking. While activators for GC have not yet been identified, they may have better therapeutic potential than inhibitors. Therefore the discovery and development of chemical activators may provide a new strategy for the chaperone therapy. To characterize compound selectivity, selected hits from the primary screen were screened against purified alpha-galactosidase, a related sugar hydrolase. Alpha-galactosidase is a homodimeric glycoprotein that hydrolyzes the terminal alpha-galactosyl moieties from glycolipids and glycoproteins.
NCGC Assay Protocol Summary: This is a fluorogenic enzyme assay with 4-Methylumbelliferyl alpha-D-galactopyranoside as the substrate and human […] as the enzyme preparation. Upon the hydrolysis of this fluorogenic substrate, the resulting product, […]. 4-Methyllumbelliferone, can be excited at 365 nm and emits at 440 nm. This fluorescence which can be detected by a standard fluorescence plate reader. Data were normalized to the controls for basal activity (without enzyme) and 100% activity (with enzyme). In the AC50 values were determined from concentration-response data modeled with the standard Hill equation. Assay buffer: 50 mM citric acid (titrated with potassium phosphate to pH 4.5), 0.005% Tween-20, pH 4.5. (pH 4.5 is an optimal condition for this enzyme assay) 1536-well assay protocol for the human alpha-galactosidase: (1) Add 2 ul/well of enzyme (12 nM final) (2) Add 23 nL compounds in DMSO solution. The final titration was 0.7 nM to 77 uM. (3) Add 1 ul of substrate ([…]) (4) Incubate at room temperature for 20 min. (5) Add 2 ul stop solution (1M NaOH and 1M Glycine mixture, pH 10) (6) Detect the assay plate in a ViewLux plate reader (PerkinElmer) with Ex=365 nm and Em=440nm. Keywords: MLSMR, MLPCN, NIH Roadmap, qHTS, NCGC, : Alpha-galactosidase, Fabry Disease, pharmacological chaperone, chaperone therapy

Structure (SMILES)	outcome
O=S(=O)(c1cccc(Cl)c1)N1CCN(c2nc(-c3ccccc3)nc3ccccc23)CC1	inactive
O=S(=O)(c1ccc(F)cc1)N1CCN(c2nc(-c3ccc(F)cc3)nc3cc(Cl)ccc23)CC1	inactive
N#Cc1ccc(S(=O)(=O)N2CCN(c3nc(-c4ccccc4)nc4ccccc34)CC2)cc1	inactive
N#Cc1ccccc1S(=O)(=O)N1CCN(c2nc(-c3ccccc3)nc3ccccc23)CC1	inactive
CC(C)(C)c1ccc(S(=O)(=O)N2CCN(c3nc(-c4cccs4)nc4ccccc34)CC2)cc1	inactive
O=S(=O)(c1ccc2c(c1)CCCC2)N1CCN(c2nc(-c3ccccc3)nc3ccccc23)CC1	inactive
O=[N+]([O-])c1ccc(S(=O)(=O)N2CCN(c3nc(-c4ccccc4)nc4ccccc34)CC2)cc1	inactive
CCOC(=O)c1ccc(S(=O)(=O)N2CCN(c3nc(-c4cccs4)nc4ccccc34)CC2)cc1	inactive
O=S(=O)(c1ccc2c(c1)CCCC2)N1CCN(c2nc(-c3cccs3)nc3ccccc23)CC1	inactive
O=S(=O)(c1ccc2ccccc2c1)N1CCN(c2nc(-c3cccs3)nc3ccccc23)CC1	inactive
Cc1ccc(-c2nc(N3CCN(S(=O)(=O)c4ccc(F)cc4)CC3)c3ccc(Cl)cc3n2)cc1	inactive
O=S(=O)(c1ccc2c(c1)OCCO2)N1CCN(c2nc(-c3cccs3)nc3ccccc23)CC1	inactive
O=S(=O)(c1ccc2c(c1)CCC2)N1CCN(c2nc(-c3ccccc3)nc3ccccc23)CC1	inactive
O=[N+]([O-])c1cccc(S(=O)(=O)N2CCN(c3nc(-c4ccccc4)nc4ccccc34)CC2)c1	inactive
O=S(=O)(c1ccc(Cl)cc1)N1CCN(c2nc(-c3ccccc3)nc3ccccc23)CC1	inactive
COc1ccc(-c2nc(N3CCN(S(=O)(=O)c4ccccc4)CC3)c3ccccc3n2)cc1	inactive
O=S(=O)(c1ccccc1Cl)N1CCN(c2nc(-c3cccs3)nc3ccccc23)CC1	inactive
O=S(=O)(c1ccc(Cl)cc1)N1CCN(c2nc(-c3cccc(Br)c3)nc3ccccc23)CC1	inactive
O=[N+]([O-])c1ccccc1S(=O)(=O)N1CCN(c2nc(-c3ccccc3)nc3ccccc23)CC1	inactive
O=S(=O)(c1ccccc1F)N1CCN(c2nc(-c3cccs3)nc3ccccc23)CC1	inactive
S=C(NCCCc1cnc[nH]1)NCCCN(Cc1ccc(Cl)c(Cl)c1)c1ccc(Br)cn1	inactive
O=S(=O)(c1ccccc1C(F)(F)F)N1CCN(c2nc(-c3ccccc3)nc3ccccc23)CC1	inactive
O=S(=O)(c1cccc(C(F)(F)F)c1)N1CCN(c2nc(-c3cccs3)nc3cc(Cl)ccc23)CC1	inactive
CCOc1ccc(S(=O)(=O)N2CCN(c3nc(-c4ccccc4)nc4ccccc34)CC2)cc1OCC	inactive
O=S(=O)(c1ccccc1Cl)N1CCN(c2nc(-c3ccccc3)nc3ccccc23)CC1	inactive
COc1ccc(S(=O)(=O)N2CCN(c3nc(-c4cccs4)nc4ccccc34)CC2)cc1	inactive
O=S(=O)(c1ccccc1Br)N1CCN(c2nc(-c3ccccc3)nc3ccccc23)CC1	inactive
O=S(=O)(c1ccc(OC(F)(F)F)cc1)N1CCN(c2nc(-c3ccccc3)nc3ccccc23)CC1	inactive
CC(=O)c1ccc(S(=O)(=O)N2CCN(c3nc(-c4cccs4)nc4ccccc34)CC2)cc1	inactive
O=S(=O)(c1ccc(F)cc1)N1CCN(c2nc(-c3cccs3)nc3cc(Cl)ccc23)CC1	inactive

Source: PubChem BioAssay AID2578 (National Center for Advancing Translational Sciences (NCATS), 2010)
